# Assay results from ChEMBL document CHEMBL3988442, “University of Dundee, Small-Polar-MMV Screening Library” (2021).
# About 1,000 (1.4%) of roughly 69,000 compounds showed an effect of 50% or more. Only a selection was taken, and strong results are over-represented in it overall.
# Tested on: Leishmania donovani
# Test: Leishmania intramacrophage assay
# Format: functional, organism-based
# Parameters: scale not given: in the data most compounds retested in dose-response had high values
smiles,measurement,setting,value
CC(Cc1cccc(F)c1)C(=O)NS(=O)(=O)c1ccc(F)cc1 (stereo not given),Percent Effect,"30.3 µM, […]",5.076%
CC(CN1CCOCC1)NC(=O)c1cccc2cn[nH]c12 (stereo not given),Percent Effect,"30.3 µM, […]",18.62%
CN(C)C(=O)c1cc2ncc(C(=O)NC3CCCC3)cc2n1C,Percent Effect,"30.3 µM, […]",-2.053%
Cc1ncccc1CNC1CCCN(Cc2noc(C3CC3)n2)C1 (stereo not given),Percent Effect,30 µM,51.55%
Cc1ccc(CNC2CCCN(Cc3noc(C4CC4)n3)C2)s1 (stereo not given),Percent Effect,30 µM,1.737%
Cc1ccsc1CNC1CCCN(Cc2noc(C3CC3)n2)C1 (stereo not given),Percent Effect,30 µM,29.68%
Cc1ccc(N2CCCC(NCc3ccc(C)o3)C2)nn1 (stereo not given),Percent Effect,"30 µM, 30.03 µM",1.465%
CCc1cc(N2CCC(NCc3ccc(C)o3)CC2)ncn1,Percent Effect,"30.3 µM, […]",57.16%
CCc1cc(N2CCC(Nc3ccc(Cl)cn3)CC2)ncn1,Percent Effect,"30.3 µM, […]",39.5%
COc1c(CNCCNC(=O)c2ccccc2)c(C)nn1C.Cl,Percent Effect,30 µM,37.81%
Cc1nc(C)n(CC2CCCCN2CCOc2cccc(C#N)c2)n1 (stereo not given),Percent Effect,30 µM,14.77%
Cc1noc(C(C)N2CCN(c3ncnc4ccccc34)CC2)n1 (stereo not given),Percent Effect,"30.3 µM, […]",-13.38%
Cc1noc(C(C)N2CCN(c3ncnc4sccc34)CC2)n1 (stereo not given),Percent Effect,"30.3 µM, […]",61.64%
CCc1noc(C(C)N2CCN(c3ncnc4sccc34)CC2)n1 (stereo not given),Percent Effect,"30.3 µM, […]",17.92%
Cc1cnn(C2CCCN(C(=O)c3cc[nH]n3)C2)c1 (stereo not given),Percent Effect,"30.3 µM, […]",9.905%
CCC(CN1CCCC1)NC(=O)C1(c2ccc(F)cc2)CC1 (stereo not given),Percent Effect,"30.3 µM, […]",52.84%
CCC(CN1CCCC1)NC(=O)C1(c2cccc(F)c2)CC1.O=C(O)CC(O)(CC(=O)O)C(=O)O (stereo not given),Percent Effect,"30.3 µM, […]",43.99%
CCC(CN1CCCCC1)NC(=O)C1(c2ccc(F)cc2)CC1.O=C(O)CC(O)(CC(=O)O)C(=O)O (stereo not given),Percent Effect,"30.3 µM, […]",18.07%
COCCCN1CCCN(C(C)c2nc(C3CC3)no2)CC1 (stereo not given),Percent Effect,"30 µM, 30.03 µM",35.53%
CCOc1ccc(C(=O)N(C)Cc2nccn2CC(F)(F)F)cc1,Percent Effect,"30.3 µM, […]",3.454%
CCC(C)c1ccc(NC(=O)C2CCN(C(=O)N(C)C)CC2)cc1 (stereo not given),Percent Effect,"30.3 µM, […]",18.48%
CCOc1ccnc(N2CCN(C(=O)c3ccncc3)CC2)n1,Percent Effect,30 µM,-11.04%
Cn1cc(CN2CCC3(CC2)CC(c2ccncc2)C(=O)N3)cn1.O=C(O)C(F)(F)F.O=C(O)C(F)(F)F (stereo not given),Percent Effect,"30 µM, 30.03 µM",3.212%
COc1ccc(CCN2CCCC(CN(C)Cc3[nH]cnc3C)C2)cc1 (stereo not given),Percent Effect,"30.3 µM, […]",-2.681%
Cc1cc(CN2CCC(C3CCN(CCc4ccccc4)C3)CC2)[nH]n1 (stereo not given),Percent Effect,"30.3 µM, […]",16.23%
CN(Cc1cccc(O)c1)CC1CCCN(CCc2ccc(Cl)cc2)C1 (stereo not given),Percent Effect,"30 µM, 30.03 µM",95.8%
Cc1nc[nH]c1CN1CCC(C2CCN(CCc3ccccc3)C2)CC1 (stereo not given),Percent Effect,"30.3 µM, […]",22.99%
Cc1nc[nH]c1CN(C)CC1CCCN(CCc2ccc(Cl)cc2)C1 (stereo not given),Percent Effect,"30 µM, 30.03 µM",95.69%
Cc1nc(C)n(CC2CCCN(CCc3ccncc3)C2)n1 (stereo not given),Percent Effect,"30 µM, 30.03 µM",27.42%
COc1ccccc1CCN1CCCC(CN(C)Cc2cc(C)n[nH]2)C1 (stereo not given),Percent Effect,"30.3 µM, […]",19.41%
CCN(CC1CCCN(CCc2cccc(OC)c2)C1)C(=O)CN(C)C (stereo not given),Percent Effect,"30.3 µM, […]",48.28%
CCOCCC(=O)N(C)Cc1noc(C(C)C)n1,Percent Effect,"30.3 µM, […]",0.5615%
COc1cccc(OCC2CCCN(C(=O)c3ncc(F)cc3F)C2)c1 (stereo not given),Percent Effect,"30.3 µM, […]",9.755%
Cc1ccc(-c2cnnc(N3CCCC3c3nonc3C)n2)o1 (stereo not given),Percent Effect,"30.3 µM, […]",17.41%
Cc1ccc(OCC(=O)Nc2ncccc2OC(F)F)cc1,Percent Effect,"30.3 µM, […]",23.14%
Cc1ccc(C(=O)NCCCNc2ccc(C(F)(F)F)cn2)cc1,Percent Effect,30 µM,23.85%
Cc1noc(CN2CCN(C(=O)N(C)C)CC2)n1,Percent Effect,30 µM,8.701%
COc1cccc2c1OCC(NC(=O)NCCC(N)=O)C2 (stereo not given),Percent Effect,"30.3 µM, […]",-3.86%
CC1CCC(NCCCN2CCOCC2)CC1 (stereo not given),Percent Effect,"30.3 µM, […]",41.59%
Cc1ccc(C)c(-n2ncc(C(=O)NCC3COC(C)(C)O3)c2N)c1 (stereo not given),Percent Effect,"30.3 µM, […]",6.712%
OC1CCN(C2CCN(c3ccc(Cn4ccnc4)cn3)CC2)CC1,Percent Effect,"30.3 µM, […]",61.02%
c1cn(Cc2ccc(N3CCCN(C4CCCC4)CC3)nc2)cn1,Percent Effect,"30.3 µM, […]",60.72%
CC1CCN(c2ccc(CNC(=O)NCCn3ccnc3)cn2)CC1,Percent Effect,"30.3 µM, […]",-10.4%
c1csc(CN2CCCN(c3ccc(Cn4ccnc4)cn3)CC2)c1,Percent Effect,"30.3 µM, […]",43.35%
Fc1ccc(N2CCCN(c3ccc(Cn4ccnc4)cn3)CC2)cc1,Percent Effect,"30.3 µM, […]",41.56%
CN(CC1CCN(c2ccccc2)C1)c1ccc(Cn2ccnc2)cn1 (stereo not given),Percent Effect,"30.3 µM, […]",-5.433%
CC(=O)NC1CCN(C(=O)c2cnc(COc3ccccc3)nc2O)C1 (stereo not given),Percent Effect,"30.3 µM, […]",6.861%
Cc1ccc(CN2CCc3onc(COc4cccnc4)c3C2)s1.O=C(O)C(F)(F)F.O=C(O)C(F)(F)F,Percent Effect,"30.3 µM, […]",-45.52%
O=S(=O)(NCc1ccnc(-n2ccnc2)c1)c1cncc(Cl)c1,Percent Effect,"30.3 µM, […]",-18.27%
COCCNC(=O)Cn1cc(OCc2ccc(F)cc2)c(=O)cc1CO,Percent Effect,"30.3 µM, […]",27.19%
Cc1nnc(N2CC[C@H](OCC3CC3)[C@@H](Cc3ccccc3)C2)s1.O=C(O)C(F)(F)F,Percent Effect,"30 µM, 30.03 µM",51.69%
Cc1nnc(N2CC[C@@H](OCC3CC3)[C@@H](Cc3ccccc3)C2)s1.O=C(O)C(F)(F)F,Percent Effect,"30.3 µM, […]",35.34%
CO[C@@H]1CCN(c2nnc(C)s2)C[C@@H]1Cc1ccccc1.O=C(O)C(F)(F)F,Percent Effect,"30.3 µM, […]",9.959%
O=C(Nc1cnccn1)[C@@H]1COC[C@H]2CN(C3CCC3)C[C@H]21.O=C(O)C(F)(F)F,Percent Effect,"30.3 µM, […]",-10.65%
CCc1nnc(Nc2cccc(C3CCN(CCO)CC3)n2)s1,Percent Effect,"30 µM, 30.03 µM",20.13%
